Results: PubChem BioAssay AID624040 (The Scripps Research Institute Molecular Screening Center, 2012)
About 2,100 (0.58%) of roughly 360,000 compounds were called active.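 Rule for the calls: active = inhibition above a per-plate cutoff, the mean of that plate's test compounds plus 3 SD (cut at about 27% in these data); inactive = the rest.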 The list comes from a sample in which actives are over-represented; it also holds similar structures and randomly drawn compounds.

These compounds were tested against Muscarinic acetylcholine receptor M5 (Homo sapiens) (UniProt P08912) (assay: human M5 muscarinic receptor antagonists, primary screen, CHO cells, Fluo-8 calcium fluorescence (AID 624040;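 note: 0% = acetylcholine EC80 with DMSO and 100% = DMSO without agonist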)). Settings: CHO-hM5 cells, ACh EC80, at 3 µM, active compounds read high.
Muscarinic acetylcholine receptor M5 (Homo sapiens), sequence (P08912 whole entry, looked up): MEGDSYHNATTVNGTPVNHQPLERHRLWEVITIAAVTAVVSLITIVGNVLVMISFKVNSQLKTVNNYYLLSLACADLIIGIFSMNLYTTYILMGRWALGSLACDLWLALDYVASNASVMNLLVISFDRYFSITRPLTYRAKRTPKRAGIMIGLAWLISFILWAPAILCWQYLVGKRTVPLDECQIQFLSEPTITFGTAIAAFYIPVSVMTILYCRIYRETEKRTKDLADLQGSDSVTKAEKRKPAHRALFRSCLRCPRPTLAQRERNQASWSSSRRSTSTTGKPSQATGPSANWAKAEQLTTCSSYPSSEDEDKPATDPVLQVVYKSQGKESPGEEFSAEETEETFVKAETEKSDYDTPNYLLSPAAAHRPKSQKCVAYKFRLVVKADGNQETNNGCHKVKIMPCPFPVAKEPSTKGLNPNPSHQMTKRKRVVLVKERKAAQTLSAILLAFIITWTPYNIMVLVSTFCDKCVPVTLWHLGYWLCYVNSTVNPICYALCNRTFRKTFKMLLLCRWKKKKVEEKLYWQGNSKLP
In the case of `CC1CCCN1CCC(C(N)=O)(c1ccccc1)c1ccccc1` (stereo not given), the inhibition is reported as 99.5% (active).
In the case of `COC(=O)C[C@H]1CC[C@H]2NC[C@@H](O)COC[C@@H]2O1`, the inhibition is reported as 7.66% (inactive).
In the case of `CC[N+]1(C)CCCC(OC(=O)C(O)(c2ccccc2)c2ccccc2)C1` (stereo not given), the inhibition is reported as 98.3% (active).
In the case of `CC1C2Cn3c(nc4ccccc43)C1N(C)O2` (stereo not given), the inhibition is reported as 0.97% (inactive).
With `O=c1c2ccccc2nc(/C=C/c2ccco2)n1-c1ccccc1O` the inhibition was 3.76% (inactive).
`COc1ccc(C2C=C(C)Oc3c2c(=O)oc2ccccc32)cc1OC` (stereo not given) was tested, and the inhibition was 2.6% (inactive).
For `COc1ccc2c(c1O)-c1cccc3c1[C@@H](C2)N(C)CC3`, the inhibition was -4.83% (inactive).
For `CCn1cc(CN2CCCC(C(=O)c3cccc(C(F)(F)F)c3)C2)cn1` (stereo not given), the inhibition was 12.4% (inactive).
For `CC1CCCCN1Cc1cccnc1` (stereo not given), the inhibition was 12.5% (inactive).
For `Oc1cc2c(cc1CN1CCN(c3ccccc3)CC1)OCO2`, the inhibition was 15.7% (inactive).
With `Cc1ncoc1C(=O)NCC1=C(c2cccc3ccccc23)C[C@@H]2CC[C@H]1N2Cc1ccco1` the inhibition was -3.17% (inactive).
`CCCCCCCCCCCCn1ccc(=N)cc1` was tested, and the inhibition was 33.9% (active).
With `CCOC(=O)C1(c2ccccc2)CCN(CC(O)c2ccc(NC(C)=O)cc2)CC1` (stereo not given) the inhibition was 11.2% (inactive).
`CCCC(C)n1[nH]c(=O)c2c1NC(=O)CSC2c1ccc(OC)c(OC)c1` (stereo not given) was tested, and the inhibition was 7.43% (inactive).
In the case of `COC1=CC=C2[C@H]3Cc4ccc(OC)c5c4[C@@]2(CCN3C)C1O5` (stereo not given in full), the inhibition is reported as -5.74% (inactive).
In the case of `O=C(Cc1ccccc1)N1CCN(C2CCCCCC2)CC1`, the inhibition is reported as 0.09% (inactive).
`CCCC[N+]1(C)C2CC(OC(=O)C(CO)c3ccccc3)CC1C1OC12` (stereo not given) was tested, and the inhibition was 73.3% (active).
With `Cc1ccc(-c2nn(CCC#N)cc2C(=O)O)cc1C` the inhibition was 1.31% (inactive).
With `Nc1ccc(C(=O)N/N=C2/CN3CCC2CC3)cc1` the inhibition was 6.34% (inactive).
In the case of `CNC(=S)N/N=C1\C2CN3CCN(C2)CC1(c1ccccc1)C3`, the inhibition is reported as 3.28% (inactive).
